Test [1] in a line: NCI Yeast Anticancer Drug Screen. Data for the rad50 strain (AID 155).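 Also: 0% = growth of vehicle-only cultures of the same strain.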 The settings on record: S. cerevisiae rad50 strain growth inhibition, stronger effect = higher value. In short, it runs like this:
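DNA repair mutant yeast, compound exposure, growth read-out; inhibition is taken relative to vehicle.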

Test [2] can be described thus: NCI Yeast Anticancer Drug Screen. Data for the mec2-1 strain (AID 157). The settings on record: S. cerevisiae mec2-1 strain, stronger effect = higher value. The gist of the method:
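Yeast mec2-1 mutant treated with compound. Readout: growth inhibition vs vehicle controls.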

Test [3] is described as follows: NCI Yeast Anticancer Drug Screen. Data for the sgs1 mgt1 strain (AID 161).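 Also: 0% = growth of cultures given vehicle only.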 The note with it: S. cerevisiae sgs1 mgt1 strain, stronger effect = higher value. The gist of the method:
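Mutant yeast exposed to compound; growth scored against vehicle-only wells.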

A short description of test [4]: NCI Yeast Anticancer Drug Screen. Data for the cln2 rad14 strain (AID 165).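 Also: 0% = growth equal to vehicle treated cultures.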 The settings on record: S. cerevisiae cln2 rad14 strain, stronger effect = higher value. The gist of the method: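 cln2 rad14 yeast strain; compound exposure; growth inhibition read vs vehicle controls.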
Test [5] in a line: NCI Yeast Anticancer Drug Screen. Data for the bub3 strain (AID 167). The settings on record: S. cerevisiae bub3 mutant strain, stronger effect = higher value. In short, it runs like this: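 In this screen, a yeast mutant lacking normal mitotic checkpoint function is challenged with compound. Relative growth versus vehicle gives the inhibition value.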
Test [6] in a line: NCI Yeast Anticancer Drug Screen. Data for the mlh1 rad18 strain (AID 175). The note with it: S. cerevisiae mlh1 rad18 strain growth inhibition, stronger effect = higher value. The gist of the method: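 Yeast w/ defined DNA-repair lesions; compound exposure; growth vs vehicle controls → % inhibition.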
Setting [7] is: at 5.0 µM (retest, dose inferred, filed as 0.5).
Where [8] appears, read: at 50.0 µM (retest, dose inferred, filed as 5.0).

The panel holds about 79,000 compounds, 15% with a hit somewhere; the sample as a whole holds those more often. Unmarked numbers belong to inactive results. The source made the active and inactive calls. Rule as the data show it: active = growth inhibition above about 70%; inactive = the rest.

For `COc1cccc2c1C(=O)c1c(O)c3c(c(O)c1C2=O)CC(O)(C(=O)CO)CC3OC1CC(N)C(I)C(C)O1` (stereo not given), the growth inhibition was 98% (active) in test [1] (setting [7]); 98% (active) in test [1] (setting [8]); 89.5% (active) in test [1] (at 50.0 µM); 98% (active) in test [2] (setting [7]); 99% (active) in test [2] (setting [8]); 88.8% (active) in test [2] (at 50.0 µM). The growth inhibition was 98% (active) in test [3] (setting [7]); 98% (active) in test [3] (setting [8]); 85.8% (active) in test [3] (at 50.0 µM); 95% (active) in test [4] (setting [7]); 98% (active) in test [4] (setting [8]); 87.4% (active) in test [4] (at 50.0 µM). For the same compound, the growth inhibition in test [5] (setting [7]) is 98% (active); in test [5] (setting [8]), 98% (active); in test [5] (at 50.0 µM) it was 83.8% (active); in test [6] (setting [7]), 96% (active); in test [6] (setting [8]) it was 97% (active); in test [6] (at 50.0 µM) it was 91% (active).

In the case of `O=C(CSSCC(=O)Nc1ccccc1)Nc1ccccc1`, the growth inhibition in test [1] (setting [7]) is -6%; in test [1] (setting [8]), 15%; in test [1] (at 50.0 µM), 29.6%; in test [2] (setting [7]), 1%; in test [2] (setting [8]) it was 35%; in test [2] (at 50.0 µM) it was 17.5%. Further, the growth inhibition in test [3] (setting [7]) is 1%; in test [3] (setting [8]), -10%; in test [3] (at 50.0 µM), 54.8%; in test [4] (setting [7]), -5%; in test [4] (setting [8]), 10%; in test [4] (at 50.0 µM), 48.2%. Also, the growth inhibition in test [5] (setting [7]) is -12%; in test [5] (setting [8]), 6%; in test [5] (at 50.0 µM) it was 22.8%; in test [6] (setting [7]) it was -12%; in test [6] (setting [8]) it was 19%; in test [6] (at 50.0 µM), 22%.

Regarding `O=C1O/C(=C(\Cc2ccccc2)c2ccccc2)N(c2ccccc2)C1=O`, the growth inhibition is 5% in test [1] (setting [7]); 30% in test [1] (setting [8]); 69.2% in test [1] (at 50.0 µM); -6% in test [2] (setting [7]); 23% in test [2] (setting [8]); 18.6% in test [2] (at 50.0 µM). Besides, the growth inhibition in test [3] (setting [7]) is 0%; in test [3] (setting [8]), 28%; in test [3] (at 50.0 µM) it was 22.9%; in test [4] (setting [7]), -5%; in test [4] (setting [8]) it was -9%; in test [4] (at 50.0 µM), -30.2%. Moreover, the growth inhibition in test [5] (setting [7]) was 0%; in test [5] (setting [8]), 13%; in test [5] (at 50.0 µM), 14.9%; in test [6] (setting [7]), -6%; in test [6] (setting [8]) it was 21%; in test [6] (at 50.0 µM) it was 28.8%.

As to `CN(C)c1ccc(/C=C/c2ccnc3ccccc23)c(O)c1`, the growth inhibition is 0% in test [1] (setting [7]); -6% in test [1] (setting [8]); 57% in test [1] (at 50.0 µM); -4% in test [2] (setting [7]); -4% in test [2] (setting [8]); 28.6% in test [2] (at 50.0 µM). Further, the growth inhibition in test [3] (setting [7]) is 0%; in test [3] (setting [8]), -6%; in test [3] (at 50.0 µM) it was 58.9%; in test [4] (setting [7]) it was 3%; in test [4] (setting [8]) it was -3%; in test [4] (at 50.0 µM), 34%. Further, the growth inhibition was -4% in test [5] (setting [7]); -6% in test [5] (setting [8]); 40.9% in test [5] (at 50.0 µM); -8% in test [6] (setting [7]); -2% in test [6] (setting [8]); 68.8% in test [6] (at 50.0 µM).

In the case of `O=C1CSC(c2ccccc2O)N1c1ccc(-n2c(-c3ccccc3)nc3ccccc3c2=O)cc1` (stereo not given), the growth inhibition in test [1] (setting [7]) was 2%; in test [1] (setting [8]), 78% (active); in test [1] (at 50.0 µM) it was 67.3%; in test [2] (setting [7]) it was -1%; in test [2] (setting [8]), 39%; in test [2] (at 50.0 µM), 64.4%. In addition, the growth inhibition in test [3] (setting [7]) was 5%; in test [3] (setting [8]), 50%; in test [3] (at 50.0 µM), 72.5% (active); in test [4] (setting [7]), 29%; in test [4] (setting [8]) it was 79% (active); in test [4] (at 50.0 µM), 78.5% (active). Besides, the growth inhibition was -13% in test [5] (setting [7]); 56% in test [5] (setting [8]); 74.8% (active) in test [5] (at 50.0 µM); 0% in test [6] (setting [7]); 81% (active) in test [6] (setting [8]); 75.5% (active) in test [6] (at 50.0 µM).

With `O=C(O)C(CCc1cccc2ccccc12)c1ccccc1` (stereo not given), the growth inhibition in test [1] (setting [7]) was 13%; in test [1] (setting [8]) it was 97% (active); in test [1] (at 50.0 µM), 99.6% (active); in test [2] (setting [7]) it was 2%; in test [2] (setting [8]) it was 95% (active); in test [2] (at 50.0 µM), 99.2% (active). Also, the growth inhibition in test [3] (setting [7]) is 5%; in test [3] (setting [8]) it was 98% (active); in test [3] (at 50.0 µM), 99.5% (active); in test [4] (setting [7]), -4%; in test [4] (setting [8]), 96% (active); in test [4] (at 50.0 µM) it was 99.3% (active). Besides, the growth inhibition in test [5] (setting [7]) was 3%; in test [5] (setting [8]) it was 73% (active); in test [5] (at 50.0 µM) it was 99% (active); in test [6] (setting [7]), 5%; in test [6] (setting [8]), 98% (active); in test [6] (at 50.0 µM), 99.4% (active).

Take `CC(C)Cc1ccc(C(C)/C=C2\CCC(CN3CCCCC3)C2=O)cc1` (stereo not given): the growth inhibition in test [1] (setting [7]) is 93% (active); in test [1] (setting [8]), 98% (active); in test [1] (at 50.0 µM) it was 92.3% (active); in test [2] (setting [7]) it was 90% (active); in test [2] (setting [8]) it was 99% (active); in test [2] (at 50.0 µM) it was 94.2% (active). In addition, the growth inhibition in test [3] (setting [7]) is 84% (active); in test [3] (setting [8]), 98% (active); in test [3] (at 50.0 µM), 94.2% (active); in test [4] (setting [7]), 80% (active); in test [4] (setting [8]) it was 99% (active); in test [4] (at 50.0 µM), 92.7% (active). The growth inhibition in test [5] (setting [7]) is 98% (active); in test [5] (setting [8]) it was 98% (active); in test [5] (at 50.0 µM) it was 93.2% (active); in test [6] (setting [7]) it was 94% (active); in test [6] (setting [8]) it was 98% (active); in test [6] (at 50.0 µM), 89.6% (active).

As for `C1=CC2OC2CCCCCCCC1` (mixture of isomers), the growth inhibition in test [1] (setting [7]) is 7%; in test [1] (setting [8]), 75% (active); in test [1] (at 50.0 µM), 83.2% (active); in test [2] (setting [7]), 0%; in test [2] (setting [8]), 80% (active); in test [2] (at 50.0 µM), 62.5%. Moreover, the growth inhibition was 2% in test [3] (setting [7]); 78% (active) in test [3] (setting [8]); 84.8% (active) in test [3] (at 50.0 µM); -2% in test [4] (setting [7]); 59% in test [4] (setting [8]); 31.6% in test [4] (at 50.0 µM). Further, the growth inhibition in test [5] (setting [7]) is -5%; in test [5] (setting [8]) it was 73% (active); in test [5] (at 50.0 µM) it was 50.7%; in test [6] (setting [7]) it was 1%; in test [6] (setting [8]) it was 90% (active); in test [6] (at 50.0 µM) it was 70.9% (active).

With `O=[N+]([O-])c1ccc(C(Br)(Br)c2ccc([N+](=O)[O-])cc2)cc1`, the growth inhibition in test [1] (setting [7]) was 99% (active); in test [1] (setting [8]) it was 99% (active); in test [1] (at 50.0 µM), 99.7% (active); in test [2] (setting [7]), 97% (active); in test [2] (setting [8]), 100% (active); in test [2] (at 50.0 µM) it was 99.7% (active). The growth inhibition is 100% (active) in test [3] (setting [7]); 100% (active) in test [3] (setting [8]); 99.8% (active) in test [3] (at 50.0 µM); 95% (active) in test [4] (setting [7]); 99% (active) in test [4] (setting [8]); 99.3% (active) in test [4] (at 50.0 µM). The growth inhibition in test [5] (setting [7]) was 80% (active); in test [5] (setting [8]) it was 99% (active); in test [5] (at 50.0 µM), 99.5% (active); in test [6] (setting [7]), 93% (active); in test [6] (setting [8]) it was 99% (active); in test [6] (at 50.0 µM) it was 99.5% (active).

Regarding `COc1ccc(-c2cc(-c3ccc4c(c3)CC(C)O4)nc(N)n2)cc1` (stereo not given), the growth inhibition in test [1] (setting [7]) was 20%; in test [1] (setting [8]), 1%; in test [1] (at 50.0 µM), 90.8% (active); in test [2] (setting [7]) it was 0%; in test [2] (setting [8]), -14%; in test [2] (at 50.0 µM), 90.8% (active). Besides, the growth inhibition was 20% in test [3] (setting [7]); 3% in test [3] (setting [8]); 91.2% (active) in test [3] (at 50.0 µM); 19% in test [4] (setting [7]); 15% in test [4] (setting [8]); 86.5% (active) in test [4] (at 50.0 µM). The growth inhibition in test [5] (setting [7]) is 19%; in test [5] (setting [8]), 15%; in test [5] (at 50.0 µM) it was 88.7% (active); in test [6] (setting [7]) it was -16%; in test [6] (setting [8]), -19%; in test [6] (at 50.0 µM), 88.7% (active).

The record behind these values is PubChem BioAssay (NCI).
